# Records with an inconclusive call do not appear. Active and inactive are the calls of the source. The calls were made as follows, unless noted: active = hit-call score of the fitted dose curve at least 0.9, where 1 is the maximum; inactive = score below 0.9.
# Key:
# [1] = target: human RAR-related Orphan Receptor beta (RORb), RORB (gene 6096) (UniProt Q92753); assay: ATG_RORb_TRANS: Attagene TRANS-FACTORIAL HepG2 Assay for human RAR-related Orphan Receptor beta (RORb) (AID 2283010; active = hit-call score of the fitted dose curve at least 0.9, where 1 is the maximum)
# In short: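 Transfect HepG2 with multiple GAL4-UAS reporter transcription units; dose chemicals for 24 h; isolate RNA, reverse-transcribe and PCR-amplify reporter sequences; label, digest and resolve fragments by capillary electrophoresis; fit increases relative to DMSO.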
# [2] = target: human RAR-related Orphan Receptor gamma (RORg), RORC (gene 6097) (UniProt P51449); assay: ATG_RORg_TRANS: Attagene TRANS-FACTORIAL HepG2 Assay for human RAR-related Orphan Receptor gamma (RORg) (AID 2283011; active = hit-call score of the fitted dose curve at least 0.9, where 1 is the maximum)
# In short: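 First, HepG2 liver cells were transfected with GAL4-UAS-driven reporter constructs and the RORg-Gal4 fusion. Next, they were treated with chemical for 24 h. Finally, reporter mRNA was quantified by RT-PCR and capillary electrophoresis, with upward activity fitted against DMSO.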
# [3] = target: Retinoic acid receptor RXR-alpha (Homo sapiens) (UniProt P19793); assay: ATG_RXRa_TRANS: Attagene TRANS-FACTORIAL HepG2 Assay for human Retinoid X Receptor alpha (RXRa) (AID 2283012; active = hit-call score of the fitted dose curve at least 0.9, where 1 is the maximum)
# In short: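 Measures exogenous chimeric NR-GAL4 activity in transfected HepG2 liver cells after 24 h of dosing. Induced reporter mRNA was detected by RT-PCR with capillary electrophoresis, and gain of signal was analysed against DMSO.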
# [4] = target: human Thyroid Receptor alpha (THRa1), THRA (gene 7067) (UniProt P10827); assay: ATG_THRa1_TRANS: Attagene TRANS-FACTORIAL HepG2 Assay for human Thyroid Receptor alpha (THRa1) (AID 2283014; active = hit-call score of the fitted dose curve at least 0.9, where 1 is the maximum)
# In short: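 Reporter transcript induction, read by capillary electrophoresis of 6-FAM-labelled RT-PCR products, reflects activity of a transfected THRa1-Gal4 fusion in HepG2 liver cells. Cells were dosed for 24 h; activity was fitted in the positive direction against DMSO.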
# [5] = read-out: E-selectin (Homo sapiens) (UniProt P16581); assay: BSK_3C_Eselectin: BioMAP Diversity Plus: 3C Assay for Eselectin Biomarker Activity (AID 2283015); conditions: primary human endothelial cells (HUVEC); actives raise or lower the signal;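 also: cell surface E-selectin protein quantified by ELISA 24 h after dosing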
# In short: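 ELISA read-out of E-selectin on endothelial monolayers after 24 h chemical treatment. Human umbilical vein primary cells served as the system, with DMSO defining baseline activity for bidirectional fitting.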
# [6] = read-out: Interleukin-1 alpha (IL1a), IL1A (gene 3552); assay: BSK_BE3C_IL1a: BioMAP Diversity Plus: BE3C Assay for Interleukin-1 alpha (IL1a) Biomarker Activity (AID 2283016); conditions: primary human bronchial epithelial cells; actives raise or lower the signal
# In short: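 Signal from IL-1a ELISA, taken 24 h after chemical dosing of human bronchial epithelial cells, is compared with DMSO as baseline using bidirectional curve fitting.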
# [7] = read-out: Monocyte Chemoattractant Protein-1 (MCP1), CCL2 (gene 6347); assay: BSK_3C_MCP1: BioMAP Diversity Plus: 3C Assay for Monocyte Chemoattractant Protein-1 (MCP1) Biomarker Activity (AID 2283017); conditions: primary human endothelial cells (HUVEC); actives raise or lower the signal
# In short: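 ELISA read-out of MCP-1 from human umbilical vein endothelial cell cultures harvested 24 h post-dosing. Gain or loss of signal was fitted relative to DMSO.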
# [8] = read-out: Human Leukocyte Antigen - DR isotype (HLADR), HLA-DRA (gene 3122); assay: BSK_3C_HLADR: BioMAP Diversity Plus: 3C Assay for Human Leukocyte Antigen - DR isotype (HLADR) Biomarker Activity (AID 2283019); conditions: primary human endothelial cells (HUVEC); actives raise or lower the signal;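 as to outcome: ELISA of cell-surface HLA-DR on HUVEC 24 h after dosing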
# In short: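 ELISA readout of surface HLA-DR on human umbilical vein endothelium, taken 24 h after chemical treatment. Gain- and loss-of-signal were both fitted relative to DMSO.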
# [9] = read-out: Interleukin-8 (IL8), CXCL8 (gene 3576); assay: BSK_3C_IL8: BioMAP Diversity Plus: 3C Assay for Interleukin-8 (IL8) Biomarker Activity (AID 2283020); conditions: primary human endothelial cells (HUVEC); actives raise or lower the signal
# In short: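 Endothelial primary cells of human umbilical vein origin are dosed with chemical; after 24 h the IL-8 biomarker is measured by ELISA, and concentration–response is fitted in both directions versus DMSO.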
# [10] = read-out: Monokine induced gamma interferon (MIG), CXCL9 (gene 4283); assay: BSK_3C_MIG: BioMAP Diversity Plus: 3C Assay for Monokine induced gamma interferon (MIG) Biomarker Activity (AID 2283021); conditions: primary human endothelial cells (HUVEC); actives raise or lower the signal
# In short: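 Endothelial primary cells (human umbilical vein) are dosed with test chemical in the 3C system. MIG levels are measured by ELISA at 24 h and fitted in both directions relative to DMSO.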
# [11] = target: human Vitamin D Receptor (VDR), VDR (gene 7421) (UniProt P11473); assay: ATG_VDR_TRANS: Attagene TRANS-FACTORIAL HepG2 Assay for human Vitamin D Receptor (VDR) (AID 2283022; active = hit-call score of the fitted dose curve at least 0.9, where 1 is the maximum)
# In short: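 Steps: transfect HepG2 with GAL4-UAS-driven reporter constructs; dose compounds 24 h; isolate RNA, reverse-transcribe, PCR-amplify with 6-FAM-labelled primer extension and HpaI digestion; quantify fragments by capillary electrophoresis relative to DMSO.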
# [12] = BSK_3C_SRB: Viability Assessment in the BioMAP Diversity Plus: 3C Assay (AID 2283023); conditions: primary human endothelial cells (HUVEC);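 also: fitted both ways against DMSO so a hit may be signal rise or drop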
# In short: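 Absorbance at 560 nm of sulforhodamine B-stained (0.1%) total protein served as a cytotoxicity readout in human umbilical vein endothelial cells, 24 h after chemical treatment. Signal was fitted bidirectionally relative to DMSO.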
# [13] = read-out: Matrix Metallopeptidase 1 (MMP1), MMP1 (gene 4312); assay: BSK_BE3C_MMP1: BioMAP Diversity Plus: BE3C Assay for Matrix Metallopeptidase 1 (MMP1) Biomarker Activity (AID 2283024); conditions: primary human bronchial epithelial cells; actives raise or lower the signal
# In short: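 MMP1 signal, measured by ELISA after a 24 h chemical exposure of human primary bronchial epithelial cells, is analysed with bidirectional fitting using DMSO as negative control.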
# [14] = BSK_3C_Vis: BioMAP Diversity Plus: 3C Assay for Morphology Visualization (AID 2283025); conditions: primary human endothelial cells (HUVEC);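 also: fitted both ways so gain or loss versus DMSO counts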
# In short: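 Morphology read by light microscopy serves as a background control for the multiplexed 3C assay in human umbilical vein endothelial cells, taken 24 h after dosing, with DMSO as the negative control and bidirectional curve fitting.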
# [15] = read-out: Pselectin, SELP (gene 6403); assay: BSK_4H_Pselectin: BioMAP Diversity Plus: 4H Assay for Pselectin Biomarker Activity (AID 2283026); conditions: primary human endothelial cells (HUVEC); actives raise or lower the signal
# In short: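 Endothelial primary cells (human umbilical vein) are dosed, incubated 24 h, and assayed for surface P-selectin by ELISA; responses in either direction are fitted relative to the DMSO negative control.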
# [16] = BSK_4H_SRB: Viability Assessment in the BioMAP Diversity Plus: 4H Assay (AID 2283027); conditions: primary human endothelial cells (HUVEC);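 also: cells exposed to compound for 24 h before staining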;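 as to AC50: curves fitted both ways versus DMSO so AC50 may be loss or gain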
# In short: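 Cytotoxicity read-out in primary human endothelial cells: after 24 h compound exposure, cells were TCA-fixed (10%), stained with 0.1% SRB and absorbance taken at 560 nm. Values fitted in both directions relative to DMSO.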
# [17] = BSK_BE3C_SRB: Viability Assessment in the BioMAP Diversity Plus: BE3C Assay (AID 2283028); conditions: primary human bronchial epithelial cells;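 as to AC50: fitted both ways so AC50 may mark signal gain or loss versus DMSO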
# In short: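 Cells (human bronchial epithelial, primary) are treated with chemicals, and after 24 h the parallel cultures are fixed in 10% TCA. These are then stained with 0.1% SRB and read at 560 nm. Gain or loss of signal is fitted relative to DMSO.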
# [18] = read-out: Thrombomodulin, THBD (gene 7056); assay: BSK_3C_Thrombomodulin: BioMAP Diversity Plus: 3C Assay for Thrombomodulin Biomarker Activity (AID 2283029); conditions: primary human endothelial cells (HUVEC); actives raise or lower the signal
# In short: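 Endothelial cells from umbilical vein are dosed with test chemical and incubated 24 h. Thrombomodulin is then quantified by ELISA, with DMSO serving as negative control and activity baseline.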
# [19] = target: human Retinoid X Receptor beta (RXRb), RXRB (gene 6257) (UniProt P28702); assay: ATG_RXRb_TRANS: Attagene TRANS-FACTORIAL HepG2 Assay for human Retinoid X Receptor beta (RXRb) (AID 2283013; active = hit-call score of the fitted dose curve at least 0.9, where 1 is the maximum)
# In short: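 Chimeric receptor-Gal4 activity was assessed in transiently transfected human HepG2 cells after 24 h exposure. Transcripts from GAL4-UAS reporters were quantified by fluorescent RT-PCR and capillary electrophoresis, with DMSO as negative control and baseline.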
# [20] = read-out: Monocyte Chemoattractant Protein-1 (MCP1), CCL2 (gene 6347); assay: BSK_4H_MCP1: BioMAP Diversity Plus: 4H Assay for Monocyte Chemoattractant Protein-1 (MCP1) Biomarker Activity (AID 2283018); conditions: primary human endothelial cells (HUVEC); actives raise or lower the signal
# In short: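 Endothelial cells from umbilical vein were treated with test chemical, then after 24 h MCP-1 levels were quantified by ELISA; endpoint values came from bidirectional fitting with DMSO as baseline of activity.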
# Sequence of E-selectin (Homo sapiens) (P16581 whole entry, looked up): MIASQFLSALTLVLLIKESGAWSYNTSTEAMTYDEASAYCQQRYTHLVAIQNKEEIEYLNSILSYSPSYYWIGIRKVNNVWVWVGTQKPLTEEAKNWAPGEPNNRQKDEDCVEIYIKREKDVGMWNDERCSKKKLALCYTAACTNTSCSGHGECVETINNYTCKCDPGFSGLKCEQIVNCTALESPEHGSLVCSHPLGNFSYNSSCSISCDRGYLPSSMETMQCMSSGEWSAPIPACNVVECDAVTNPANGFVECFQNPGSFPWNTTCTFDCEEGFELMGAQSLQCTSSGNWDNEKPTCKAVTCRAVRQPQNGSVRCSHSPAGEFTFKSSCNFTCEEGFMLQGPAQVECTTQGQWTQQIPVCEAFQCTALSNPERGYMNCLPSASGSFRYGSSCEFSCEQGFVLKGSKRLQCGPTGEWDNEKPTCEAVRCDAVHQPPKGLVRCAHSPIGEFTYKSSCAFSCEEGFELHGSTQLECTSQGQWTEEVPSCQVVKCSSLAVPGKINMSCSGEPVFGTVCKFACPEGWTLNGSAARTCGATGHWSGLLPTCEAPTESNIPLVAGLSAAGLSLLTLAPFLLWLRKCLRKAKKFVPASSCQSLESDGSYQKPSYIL
# Sequence of human Retinoid X Receptor beta (RXRb), RXRB (gene 6257) (P28702 whole entry, looked up, the tested form may be a part): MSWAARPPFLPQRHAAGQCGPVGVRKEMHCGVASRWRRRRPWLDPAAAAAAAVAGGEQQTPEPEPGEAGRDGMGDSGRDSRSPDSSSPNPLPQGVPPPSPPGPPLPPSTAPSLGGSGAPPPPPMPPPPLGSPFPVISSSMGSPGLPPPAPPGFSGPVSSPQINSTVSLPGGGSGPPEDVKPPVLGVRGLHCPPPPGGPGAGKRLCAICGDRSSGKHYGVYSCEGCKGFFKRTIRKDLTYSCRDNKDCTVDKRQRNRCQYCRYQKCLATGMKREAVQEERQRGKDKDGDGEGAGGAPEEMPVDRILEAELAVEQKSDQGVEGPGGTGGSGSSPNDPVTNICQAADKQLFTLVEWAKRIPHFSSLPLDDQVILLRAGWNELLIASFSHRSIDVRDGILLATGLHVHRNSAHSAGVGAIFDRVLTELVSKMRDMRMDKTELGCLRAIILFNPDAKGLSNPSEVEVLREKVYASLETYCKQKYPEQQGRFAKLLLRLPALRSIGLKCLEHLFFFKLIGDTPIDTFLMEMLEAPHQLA
# Sequence of human RAR-related Orphan Receptor beta (RORb), RORB (gene 6096) (Q92753 whole entry, looked up, the tested form may be a part): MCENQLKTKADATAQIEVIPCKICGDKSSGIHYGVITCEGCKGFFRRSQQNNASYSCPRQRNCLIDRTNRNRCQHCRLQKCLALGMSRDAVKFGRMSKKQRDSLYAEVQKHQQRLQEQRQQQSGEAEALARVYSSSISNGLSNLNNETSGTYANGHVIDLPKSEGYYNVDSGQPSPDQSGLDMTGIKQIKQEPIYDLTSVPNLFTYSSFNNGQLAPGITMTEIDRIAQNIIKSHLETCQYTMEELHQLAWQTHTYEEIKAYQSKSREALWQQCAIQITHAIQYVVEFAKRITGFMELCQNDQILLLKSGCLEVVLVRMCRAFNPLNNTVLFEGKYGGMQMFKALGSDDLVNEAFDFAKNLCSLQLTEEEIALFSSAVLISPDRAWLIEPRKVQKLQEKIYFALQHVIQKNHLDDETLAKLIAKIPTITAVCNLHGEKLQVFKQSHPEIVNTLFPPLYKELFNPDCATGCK
# Sequence of human RAR-related Orphan Receptor gamma (RORg), RORC (gene 6097) (P51449 whole entry, looked up, the tested form may be a part): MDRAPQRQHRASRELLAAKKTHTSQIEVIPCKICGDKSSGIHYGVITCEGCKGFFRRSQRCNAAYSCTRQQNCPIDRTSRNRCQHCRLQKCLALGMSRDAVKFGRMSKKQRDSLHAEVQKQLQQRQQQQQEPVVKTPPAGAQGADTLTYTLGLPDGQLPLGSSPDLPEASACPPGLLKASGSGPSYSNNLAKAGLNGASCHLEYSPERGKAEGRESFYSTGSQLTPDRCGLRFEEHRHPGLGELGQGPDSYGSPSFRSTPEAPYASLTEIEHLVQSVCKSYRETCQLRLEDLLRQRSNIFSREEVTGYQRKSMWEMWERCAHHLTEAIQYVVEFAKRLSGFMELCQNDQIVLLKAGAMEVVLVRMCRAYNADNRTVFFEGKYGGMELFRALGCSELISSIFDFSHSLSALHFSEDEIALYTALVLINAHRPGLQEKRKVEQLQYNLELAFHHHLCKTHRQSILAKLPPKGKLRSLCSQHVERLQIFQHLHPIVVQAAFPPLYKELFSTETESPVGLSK
# Sequence of human Thyroid Receptor alpha (THRa1), THRA (gene 7067) (P10827 whole entry, looked up, the tested form may be a part): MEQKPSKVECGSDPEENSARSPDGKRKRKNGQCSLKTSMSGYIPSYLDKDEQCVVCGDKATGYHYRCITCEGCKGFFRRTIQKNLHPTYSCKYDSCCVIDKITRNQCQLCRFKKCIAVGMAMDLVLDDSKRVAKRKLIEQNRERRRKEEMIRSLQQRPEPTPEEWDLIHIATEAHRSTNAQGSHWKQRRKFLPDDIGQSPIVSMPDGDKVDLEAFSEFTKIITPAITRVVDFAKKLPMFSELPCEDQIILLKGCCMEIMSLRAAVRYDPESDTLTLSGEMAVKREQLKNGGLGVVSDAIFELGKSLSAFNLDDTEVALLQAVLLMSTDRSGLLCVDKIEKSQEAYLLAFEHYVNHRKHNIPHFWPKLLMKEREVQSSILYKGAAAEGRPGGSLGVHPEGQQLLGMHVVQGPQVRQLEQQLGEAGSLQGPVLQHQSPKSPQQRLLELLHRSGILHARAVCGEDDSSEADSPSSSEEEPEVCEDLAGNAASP
# Sequence of human Vitamin D Receptor (VDR), VDR (gene 7421) (P11473 whole entry, looked up, the tested form may be a part): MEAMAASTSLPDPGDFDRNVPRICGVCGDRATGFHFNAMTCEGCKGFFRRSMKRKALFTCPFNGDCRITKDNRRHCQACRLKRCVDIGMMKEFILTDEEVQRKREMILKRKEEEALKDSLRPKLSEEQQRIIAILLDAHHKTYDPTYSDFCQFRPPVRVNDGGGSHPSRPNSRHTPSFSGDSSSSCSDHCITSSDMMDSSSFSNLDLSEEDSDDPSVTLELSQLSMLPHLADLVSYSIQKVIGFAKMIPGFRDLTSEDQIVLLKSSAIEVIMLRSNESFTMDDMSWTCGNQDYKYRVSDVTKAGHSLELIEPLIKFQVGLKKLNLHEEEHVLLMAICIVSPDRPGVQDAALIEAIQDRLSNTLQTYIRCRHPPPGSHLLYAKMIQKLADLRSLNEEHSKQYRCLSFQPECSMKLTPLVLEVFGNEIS
# Sequence of Retinoic acid receptor RXR-alpha (Homo sapiens) (P19793 whole entry, looked up, the tested form may be a part): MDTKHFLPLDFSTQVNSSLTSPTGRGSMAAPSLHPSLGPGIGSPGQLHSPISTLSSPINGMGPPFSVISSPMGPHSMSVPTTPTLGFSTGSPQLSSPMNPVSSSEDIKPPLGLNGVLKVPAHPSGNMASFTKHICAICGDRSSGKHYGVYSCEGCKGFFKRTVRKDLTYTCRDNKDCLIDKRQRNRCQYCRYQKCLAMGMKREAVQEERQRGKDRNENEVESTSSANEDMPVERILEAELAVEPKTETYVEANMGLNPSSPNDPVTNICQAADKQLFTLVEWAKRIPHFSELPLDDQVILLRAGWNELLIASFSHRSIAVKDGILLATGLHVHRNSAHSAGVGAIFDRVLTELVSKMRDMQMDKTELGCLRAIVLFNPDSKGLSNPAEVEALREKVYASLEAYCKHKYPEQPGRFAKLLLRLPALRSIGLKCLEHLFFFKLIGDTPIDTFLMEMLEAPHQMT
smiles,measurement,setting,value
Cc1nn(-c2cc(NS(C)(=O)=O)c(Cl)cc2Cl)c(=O)n1C(F)F,outcome,[1],inactive
same,outcome,[2],inactive
same,outcome,[3],inactive
same,outcome,[4],inactive
same,outcome,[5],inactive
same,outcome,[6],inactive
same,outcome,[7],inactive
same,outcome,[8],inactive
same,outcome,[9],inactive
same,outcome,[10],inactive
same,outcome,[11],inactive
same,outcome,[12],inactive
same,outcome,[13],inactive
same,outcome,[14],inactive
same,outcome,[15],inactive
same,outcome,[16],inactive
same,outcome,[17],inactive
same,outcome,[18],inactive
CCOP(=S)(OCC)Oc1ccc([N+](=O)[O-])cc1,outcome,[1],inactive
same,outcome,[2],inactive
same,outcome,[19],inactive
same,outcome,[5],inactive
same,outcome,[6],inactive
same,outcome,[7],inactive
same,AC50,[20],25.2 µM (active)
same,outcome,[8],inactive
same,outcome,[9],inactive
same,outcome,[10],inactive
same,outcome,[12],inactive
same,outcome,[13],inactive
same,AC50,[14],39 µM (active)
same,outcome,[15],inactive
same,outcome,[16],inactive
same,AC50,[17],21.5 µM (active)
same,outcome,[18],inactive
CC(=NC#N)N(C)Cc1ccc(Cl)nc1,outcome,[1],inactive
same,outcome,[2],inactive
same,outcome,[3],inactive
same,outcome,[19],inactive
same,outcome,[5],inactive
same,outcome,[6],inactive
same,outcome,[7],inactive
same,outcome,[20],inactive
same,outcome,[8],inactive
same,outcome,[9],inactive
same,outcome,[10],inactive
same,outcome,[11],inactive
same,outcome,[12],inactive
same,outcome,[13],inactive
same,outcome,[14],inactive
same,outcome,[15],inactive
same,AC50,[16],7.17 µM (active)
same,outcome,[17],inactive
same,outcome,[18],inactive
CC(C1CC1)C(O)(Cn1cncn1)c1ccc(Cl)cc1 (centres undefined),outcome,[1],inactive
same,outcome,[2],inactive
same,outcome,[3],inactive
same,outcome,[19],inactive
same,outcome,[5],inactive
same,outcome,[6],inactive
same,outcome,[7],inactive
same,outcome,[20],inactive
same,outcome,[8],inactive
same,outcome,[9],inactive
same,outcome,[10],inactive
same,outcome,[12],inactive
same,outcome,[13],inactive
same,outcome,[14],inactive
same,outcome,[15],inactive
same,outcome,[16],inactive
same,outcome,[17],inactive
same,outcome,[18],inactive
C#CC(C)(C)NC(=O)c1cc(Cl)cc(Cl)c1,outcome,[1],inactive
same,outcome,[2],inactive
same,outcome,[3],inactive
same,outcome,[19],inactive
same,outcome,[4],inactive
same,outcome,[5],inactive
same,outcome,[6],inactive
same,outcome,[7],inactive
same,AC50,[8],19.1 µM (active)
same,outcome,[9],inactive
same,outcome,[10],inactive
same,outcome,[12],inactive
same,outcome,[13],inactive
same,AC50,[14],3.25 µM (active)
same,outcome,[15],inactive
same,outcome,[16],inactive
same,outcome,[17],inactive
same,outcome,[18],inactive
CN(C)NC(=O)CCC(=O)O,outcome,[1],inactive
same,outcome,[2],inactive
same,outcome,[19],inactive
same,outcome,[4],inactive
same,outcome,[5],inactive
same,outcome,[6],inactive
same,outcome,[7],inactive
same,outcome,[20],inactive
same,outcome,[8],inactive
same,outcome,[9],inactive
same,outcome,[10],inactive
same,outcome,[11],inactive
same,outcome,[12],inactive
same,outcome,[13],inactive
same,outcome,[14],inactive
same,outcome,[15],inactive
same,outcome,[16],inactive
same,outcome,[17],inactive
same,outcome,[18],inactive

# Source: PubChem BioAssay (EPA / NIEHS)
